Results filed as inconclusive are left out. Values without a mark were called inactive. The source made the active and inactive calls. Unless noted, the call rests on the fitted dose curve; in most records, active means well fitted cell-killing curve with a large enough effect in the repeat runs; inconclusive means weak or mixed curves, or effect the other way; inactive means no such curve, though single readings can be large or run the other way.
Further: nearly all actives have a fitted effect of over 50% in size.
On the % scale 0 is the no-effect control and ±100 the full control effect.

A short description of the first assay: qHTS assay to identify small molecule agonists of the endoplasmic reticulum stress response signaling pathway - cell viability counter screen (AID 1159517; calls by dose curve; further: potency means the concentration at half of the fitted maximal effect;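 on activity change, negative = cytotoxicity: HeLa cells carrying an ER stress response element beta-lactamase reporter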). Conditions: ESRE-bla HeLa viability, CellTiter-Glo luminescence, 5 h; series mostly up to 61 µM; activity change, negative = cytotoxicity: at the top concentration. An outline of the steps:
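Cytotoxicity of test compounds toward ESRE-bla HeLa cells was assessed after 5 hr exposure. The luminescent CellTiter-Glo signal was measured 30 min after reagent addition.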
In general terms: Quantitative high-throughput screening tests each substance at several concentrations.
As for `NNc1nnc(NN)c2ccccc12`, the “activity change, negative = cytotoxicity” value was -1.72%.
Same read-out and setting: the same measure for `C=CCCCCCCCCCCCC`: 4.53%; for `O=C(O)c1ccc(Cl)cc1Cl`: 5.72% [at 78.8 µM]; for `O=C1CC(c2ccc(Cl)cc2)CC(=O)N1`: -6.77%.
The same measure, in the same setting: the result for `Cc1nc2n(c(=O)c1CCN1CCC(c3noc4cc(F)ccc34)CC1)CCC[C@H]2O` reads 1.41% [at 28.5 µM]; that for `CN(C)C(=O)CNC(=O)Cc1ccccc1`, -10.8%; that for `C=C(C)C(=O)OCC(C)(C)COC(=O)C(=C)C`, 1.04%.
Same read-out and setting: the result for `O=C(O)c1cc(Cl)cc([N+](=O)[O-])c1Cl` reads -11.4%; that for `O=S(=O)(O)c1ccc2cc(O)c(S(=O)(=O)O)cc2c1`, -0.331%; that for `On1nnc2ccccc21`, -4.33%.
In the case of `CN=C(NC#N)Nc1ccc(C2=NNC(=O)CC2C)cc1` (centres undefined), the “activity change, negative = cytotoxicity” value was 9.65%.
The same measure, in the same setting: the same measure for `CC(=O)Nc1cccc(C)c1`: 0.172% [at 78.8 µM]; for `CCc1ccc(C=O)cc1`: 1.62%.
Still for that read-out and setting: the same measure for `CC/C=C\CC1=C(C)CCC1=O`: 6.9%; for `OC[C@H](Cc1cccc(O)c1)[C@H](CO)Cc1cccc(O)c1`: 3.13% [at 78.8 µM].
As to `COc1ccc(Br)c(C)c1`, the “activity change, negative = cytotoxicity” value was -5.01% [at 78.8 µM].
Take `Cc1ccc(C=O)cc1C`: the “activity change, negative = cytotoxicity” value was 1.81%.
The same measure, in the same setting: the same measure for `CCCC/C=C\CCCCCCCCCC=O`: -1.29%; for `COc1cc2c(cc1OC)[C@@H]1CC(=O)[C@@H](CC(C)C)CN1CC2`: -3.38%; for `c1ccc2nccnc2c1`: -3.47% [at 78.8 µM].
Still for that read-out and setting: the same measure for `Cc1ccc2ccc(Cl)cc2n1`: -1.12%; for `CC(=O)OC(C)OC(=O)C(C)c1ccc(-c2ccccc2)c(F)c1` (centres undefined): -6.63%.
Same read-out and setting: the same measure for `CC(C)(C)c1nnc(NS(=O)(=O)c2ccc(N)cc2)s1`: 1.32%; for `CCn1ccc(NS(=O)(=O)c2ccc(N)cc2)nc1=O`: -2.4%.
As to `COc1ccc2c(c1)C(=O)N(CCc1ccc(S(=O)(=O)NC(=O)NC3CCCCC3)cc1)C(=O)C2(C)C`, the “activity change, negative = cytotoxicity” value was -3.16%.
On the same count and under the same terms, the result for `Cc1ccc2c(c1)OCC(=O)CO2` reads -9.95%; that for `Cc1ccc(S(=O)(=O)O)c(C)c1`, 7.39%.
Still for that read-out and setting: the result for `Cc1cc2cc3c(C)cc(=O)oc3c(C)c2o1` reads -1.47%.
Take `COc1nccnc1NS(=O)(=O)c1ccc(N)cc1`: the “activity change, negative = cytotoxicity” value is 0.124%.
Still for that read-out and setting: the result for `C=C(C)C1CCC(C)(O)CC1` (centres undefined) reads -6.77%.
`CC(C)N(c1ccccc1)C(C)C`: the “activity change, negative = cytotoxicity” value is 4.43%.
In the case of `CC(C)c1ccc2cc(C(C)C)ccc2c1`, the “activity change, negative = cytotoxicity” value was -8.91%.
Still for that read-out and setting: the same measure for `C=C(C)C(=O)OCCOP(=O)(O)OCCOC(=O)C(=C)C`: 1.56%.
Take `Cc1cc(Cl)c(C)cc1Cl`: the Potency is 54.9 µM (active).
As to `O=C(O)Cc1cn(-c2ccccc2)nc1-c1ccc(Cl)cc1`, the “activity change, negative = cytotoxicity” value is 2.29%.
In the case of `COC(=O)CCc1ccc(OCC(O)CNC(C)C)cc1` (centres undefined), the “activity change, negative = cytotoxicity” value is 0%.
Take `COc1ccc(-c2cc(=O)c3c(O)cc(O[C@@H]4O[C@H](CO[C@@H]5O[C@@H](C)[C@H](O)[C@@H](O)[C@H]5O)[C@@H](O)[C@H](O)[C@H]4O)cc3o2)cc1O`: the “activity change, negative = cytotoxicity” value is -0.354%.

Another assay in a line: qHTS assay to identify small molecule antagonists of the retinoid-related orphan receptor gamma (ROR-gamma) signaling pathway - cell viability counter screen (AID 1159520). The note with it: Tet-on RORgamma CHO cells viability, ATP luminescence, 16 h; series mostly up to 92.4 µM; activity, negative = cytotoxicity: at the top concentration. In short, it runs like this: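 Tet-on ROR gamma CHO cells (1,000/well) were plated 4 hr, given compounds in DMSO for 2 hr at 37 C, then induced with 1 uM final doxycycline for 16 hr. Viability was read as ATP by CellTiter-Glo luminescence after 30 min.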
With `NNc1nnc(NN)c2ccccc12`, the “activity, negative = cytotoxicity” value is -0.568% [at 42.5 µM].
Same read-out and setting: the result for `C=CCCCCCCCCCCCC` reads 9.11%; that for `O=C(O)c1ccc(Cl)cc1Cl`, 0.0119%; that for `O=C1CC(c2ccc(Cl)cc2)CC(=O)N1`, 5.09% [at 42.5 µM].
The same measure, in the same setting: the same measure for `Cc1nc2n(c(=O)c1CCN1CCC(c3noc4cc(F)ccc34)CC1)CCC[C@H]2O`: 0.561% [at 19 µM]; for `CN(C)C(=O)CNC(=O)Cc1ccccc1`: -2.64% [at 42.5 µM].
`C=C(C)C(=O)OCC(C)(C)COC(=O)C(=C)C`: the “activity, negative = cytotoxicity” value is -2.81%.
Still for that read-out and setting: the result for `O=C(O)c1cc(Cl)cc([N+](=O)[O-])c1Cl` reads 0.0123%; that for `O=S(=O)(O)c1ccc2cc(O)c(S(=O)(=O)O)cc2c1`, -6.01%.
In the case of `On1nnc2ccccc21`, the “activity, negative = cytotoxicity” value is -8.83%.
The same measure, in the same setting: the same measure for `CN=C(NC#N)Nc1ccc(C2=NNC(=O)CC2C)cc1` (centres undefined): -0.0398% [at 42.5 µM]; for `CC(=O)Nc1cccc(C)c1`: 10.8%; for `CCc1ccc(C=O)cc1`: -21.3%.
Still for that read-out and setting: the result for `CC/C=C\CC1=C(C)CCC1=O` reads -4.68%.
Same read-out and setting: the same measure for `OC[C@H](Cc1cccc(O)c1)[C@H](CO)Cc1cccc(O)c1`: 5.65%; for `COc1ccc(Br)c(C)c1`: 0.735%.
Regarding `Cc1ccc(C=O)cc1C`, the “activity, negative = cytotoxicity” value is 0.287%.
For `CCCC/C=C\CCCCCCCCCC=O`, the “activity, negative = cytotoxicity” value was -13.2%.
On to `COc1cc2c(cc1OC)[C@@H]1CC(=O)[C@@H](CC(C)C)CN1CC2`, for which the “activity, negative = cytotoxicity” value is -1.25% [at 42.5 µM].
On the same count and under the same terms, the same measure for `c1ccc2nccnc2c1`: 4.18%; for `Cc1ccc2ccc(Cl)cc2n1`: -0.671% [at 42.5 µM].
In the case of `CC(=O)OC(C)OC(=O)C(C)c1ccc(-c2ccccc2)c(F)c1` (centres undefined), the “activity, negative = cytotoxicity” value was -0.743% [at 42.5 µM].
On the same count and under the same terms, the same measure for `CC(C)(C)c1nnc(NS(=O)(=O)c2ccc(N)cc2)s1`: -1.14% [at 42.5 µM]; for `CCn1ccc(NS(=O)(=O)c2ccc(N)cc2)nc1=O`: 3.11% [at 42.5 µM]; for `COc1ccc2c(c1)C(=O)N(CCc1ccc(S(=O)(=O)NC(=O)NC3CCCCC3)cc1)C(=O)C2(C)C`: -0.763% [at 42.5 µM].
On to `Cc1ccc2c(c1)OCC(=O)CO2`, for which the “activity, negative = cytotoxicity” value is 0.736%.
Consider `Cc1ccc(S(=O)(=O)O)c(C)c1`, for which the “activity, negative = cytotoxicity” value was 10.9%.
For `Cc1cc2cc3c(C)cc(=O)oc3c(C)c2o1`, the “activity, negative = cytotoxicity” value was -3.17% [at 42.5 µM].
Same read-out and setting: the same measure for `COc1nccnc1NS(=O)(=O)c1ccc(N)cc1`: -3.25% [at 42.5 µM]; for `C=C(C)C1CCC(C)(O)CC1` (centres undefined): -10%; for `CC(C)N(c1ccccc1)C(C)C`: 1.25%.
As to `CC(C)c1ccc2cc(C(C)C)ccc2c1`, the “activity, negative = cytotoxicity” value was 3.4%.
Same read-out and setting: the result for `C=C(C)C(=O)OCCOP(=O)(O)OCCOC(=O)C(=C)C` reads 2.28%; that for `Cc1cc(Cl)c(C)cc1Cl`, 6.18%; that for `O=C(O)Cc1cn(-c2ccccc2)nc1-c1ccc(Cl)cc1`, -1.83% [at 42.5 µM].
On the same count and under the same terms, the same measure for `COC(=O)CCc1ccc(OCC(O)CNC(C)C)cc1` (centres undefined): -0.983% [at 42.5 µM]; for `COc1ccc(-c2cc(=O)c3c(O)cc(O[C@@H]4O[C@H](CO[C@@H]5O[C@@H](C)[C@H](O)[C@@H](O)[C@H]5O)[C@@H](O)[C@H](O)[C@H]4O)cc3o2)cc1O`: 6.58% [at 42.5 µM].

These data come from PubChem BioAssay (Tox21).
